# Experimental data: PubChem BioAssay (Tox21)
# Records with an inconclusive call do not appear. Calls of active or inactive are those of the source. The call rests on the fitted dose curve; in most records, active means well fitted cell-killing curve with a large enough effect in the repeat runs; inconclusive means weak or mixed curves, or effect the other way; inactive means flat fitted curve, though single readings scatter.
# Test: qHTS assay to identify small molecule antagonists of the estrogen receptor alpha (ER-alpha) signaling pathway using the BG1 cell line - cell viability counter screen (AID 743081);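 further: compound given together with 17beta-estradiol as the ER stimulus; nearly all actives have a fitted effect of over 45% in size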
# Details: BG1Luc4E2 viability, CellTiter-Fluor, 22 h; series mostly up to 70.3 µM; activity change, negative = cytotoxicity: at the top concentration
# On the % scale 0 is the no-effect control and ±100 the full control effect.
Structure (SMILES),"activity change, negative = cytotoxicity",outcome
Cc1ccc(-c2ncc(Cl)cc2-c2ccc(S(C)(=O)=O)cc2)cn1,-4.48% (inactive),
CCCc1nn(C)c2c(=O)[nH]c(-c3cc(S(=O)(=O)N4CCN(C)CC4)ccc3OCC)nc12,-3.33% (inactive),
CCCCN1C=CN(C)C1,4.16% [at 32.5 µM] (inactive),
CC(C)[C@H]1CC[C@@H](C)CC1=O,-6.25% (inactive),
CCN1CCOCC1,-8.12% (inactive),
COc1cccc(OC)c1C(=O)N[C@@H]1C(=O)N2[C@@H]1SC(C)(C)[C@@H]2C(=O)O,1.05% (inactive),
COc1ccccc1OCC1CNC(=O)O1 (stereo not given),12.9% (inactive),
CCCCOCCOC(=O)CCCCCCCCC(=O)OCCOCCCC,-4.16% (inactive),
COc1ccnc(CS(=O)c2nc3cc(OC(F)F)ccc3[nH]2)c1OC (stereo not given),,inactive
NCCCC[C@H](N[C@@H](CCc1ccccc1)C(=O)O)C(=O)N1CCC[C@H]1C(=O)O,1.27% [at 32.5 µM] (inactive),
CC[N+](C)(CC)CCOC(=O)C1c2ccccc2Oc2ccccc21,-2.47% (inactive),
C[C@H]1[C@H](NC(=O)/C(=N/OC(C)(C)C(=O)O)c2csc(N)n2)C(=O)N1S(=O)(=O)O (stereo in doubt),-0.412% [at 32.5 µM] (inactive),
CCOCC(C)O (stereo not given),8.2% (inactive),
CC12CCC(C(=O)C1=O)C2(C)C (stereo not given),-1.26% [at 95 µM] (inactive),
CN(C)CCCN(C)CCCN(C)C,7.81% (inactive),
CCCCS(=O)(=O)N[C@@H](Cc1ccc(OCCCCC2CCNCC2)cc1)C(=O)O,-2.33% (inactive),
O=C(O)CNC(=O)c1ccc(CO)o1,1% (inactive),
C=CCOCC(O)CO (stereo not given),6.82% (inactive),

Structure (SMILES),"activity change, negative = cytotoxicity",outcome
CC(C)(CCC(=O)O)C(=O)O,-1.31% [at 95 µM] (inactive),
OCCc1ccccn1,8.4% (inactive),
CC1(C)[C@@H]2CC[C@@]1(C)[C@H](O)C2,-2.56% (inactive),
CCCCc1nc(Cl)c(CO)n1Cc1ccc(-c2ccccc2-c2nn[nH]n2)cc1,-0.273% (inactive),
CC(=O)c1ccccc1[N+](=O)[O-],13.4% (inactive),
CC(C)COC(=O)c1ccc(N)cc1,0.518% (inactive),
O=S(=O)(O)c1cccc2ccccc12,-3.91% (inactive),
C1CCC2(CCCCO2)OC1,1.32% (inactive),
Cc1ccnc(NS(=O)(=O)c2ccc(N)cc2)n1,-0.698% [at 32.5 µM] (inactive),
CCCCCCCCCC[N+](C)(C)[O-],1.39% (inactive),
c1ccc(Cc2ccccc2)cc1,0.334% (inactive),
CC1=NS(=O)(=O)c2cc(Cl)ccc2N1,8.3% (inactive),
Cc1ccc(C(=O)c2ccc(CC(=O)O)n2C)cc1,-17.2% [at 32.5 µM] (inactive),
Cc1cccc(C)c1NC(=O)CC12CCCN1CCC2,-1.99% (inactive),
Nc1ccccn1,0.0567% (inactive),
CCCCCCCCCCCCSC,8.35% (inactive),
C[C@@H]1CCC[C@H](C)N1,3.28% [at 32.5 µM] (inactive),
